Results: the supplement of paper PMC8728848
The full list was thinned out, with the strongest signals kept by preference.

Experiments:
Assay in all cases: glycan array binding signal (z-score within array); higher = stronger binding
Conditions in all cases: glycan notation: IUPAC condensed, linker removed
GalNAc(a1-3)GalNAc = target: GalNAc(a1-3)GalNAc
Summary of the method: (§1)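 The binding signal is a Z-score computed within each array and averaged over linkers. Arrays of the same protein sequence at different concentrations or buffers were also averaged together. Data originate from 3228 arrays in the Consortium for Functional Glycomics database, kept only where the protein sequence was available.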

GalNAc6S(b1-4)GlcNAc = target: GalNAc6S(b1-4)GlcNAc
Summary of the method: as §1

Glc(b1-6)Glc = target: Glc(b1-6)Glc
Summary of the method: as §1

[1] = target: GlcNAc(a1-3)Gal(b1-4)GlcNAc
Summary of the method: as §1

[2] = target: GlcNAc(a1-4)Gal(b1-4)GlcNAc(b1-3)Gal(b1-4)GlcNAc(b1-3)Gal(b1-4)GlcNAc
Summary of the method: as §1

[3] = target: GlcNAc(a1-4)Gal(b1-4)GlcNAc(b1-3)Gal(b1-4)[Fuc(a1-3)]GlcNAc(b1-3)Gal(b1-4)[Fuc(a1-3)]GlcNAc
Summary of the method: as §1

[4] = target: GlcNAc(b1-2)Man(a1-3)[GlcNAc(b1-2)Man(a1-6)]Man(b1-4)GlcNAc(b1-4)GlcNAc
Summary of the method: as §1

[5] = target: GlcNAc(b1-3)Gal(b1-4)GlcNAc(b1-3)Gal(b1-4)GlcNAc(b1-3)Gal(b1-4)GlcNAc(b1-2)Man(a1-3)[GlcNAc(b1-3)Gal(b1-4)GlcNAc(b1-3)Gal(b1-4)GlcNAc(b1-3)Gal(b1-4)GlcNAc(b1-2)Man(a1-6)]Man(b1-4)GlcNAc(b1-4)GlcNAc
Summary of the method: as §1

[6] = target: GlcNAc(b1-3)Gal(b1-4)GlcNAc(b1-3)Gal(b1-4)GlcNAc(b1-3)Gal(b1-4)GlcNAc(b1-3)Gal(b1-4)GlcNAc(b1-2)[GlcNAc(b1-3)Gal(b1-4)GlcNAc(b1-3)Gal(b1-4)GlcNAc(b1-3)Gal(b1-4)GlcNAc(b1-3)Gal(b1-4)GlcNAc(b1-6)]Man(a1-6)[GlcNAc(b1-3)Gal(b1-4)GlcNAc(b1-3)Gal(b1-4)GlcNAc(b1-3)Gal(b1-4)GlcNAc(b1-3)Gal(b1-4)GlcNAc(b1-2)Man(a1-3)]Man(b1-4)GlcNAc(b1-4)[Fuc(a1-6)]GlcNAc
Summary of the method: as §1

[7] = target: GlcNAc(b1-3)Gal(b1-4)GlcNAc(b1-3)[GlcNAc(b1-3)Gal(b1-4)GlcNAc(b1-3)]GalNAc
Summary of the method: as §1

Kdn(a2-3)Gal(b1-3)GlcNAc = target: Kdn(a2-3)Gal(b1-3)GlcNAc
Summary of the method: as §1

Kdn(a2-3)Gal(b1-4)GlcNAc = target: Kdn(a2-3)Gal(b1-4)GlcNAc
Summary of the method: as §1

[8] = target: Man(a1-3)[Man(a1-6)]Man(a1-6)[Man(a1-3)]Man(b1-4)GlcNAc(b1-4)GlcNAc
Summary of the method: as §1

[9] = target: Neu5Ac(a2-3)Gal(b1-3)GlcNAc(b1-6)GalNAc
Summary of the method: as §1

[10] = target: Neu5Ac(a2-3)Gal(b1-3)[Fuc(a1-4)]GlcNAc
Summary of the method: as §1

[11] = target: Neu5Ac(a2-3)Gal(b1-4)[Fuc(a1-3)]GlcNAc
Summary of the method: as §1

[12] = target: Neu5Ac(a2-3)Gal(b1-4)[Fuc(a1-3)]GlcNAc(b1-3)Gal(b1-4)GlcNAc
Summary of the method: as §1

[13] = target: Neu5Ac(a2-6)Gal(b1-4)GlcNAc(b1-2)Man(a1-3)[GlcNAc(b1-4)][Neu5Ac(a2-6)Gal(b1-4)GlcNAc(b1-2)Man(a1-6)]Man(b1-4)GlcNAc(b1-4)GlcNAc
Summary of the method: as §1

[14] = target: Neu5Ac(a2-6)Gal(b1-4)GlcNAc(b1-2)Man(a1-3)[Man(a1-6)]Man(b1-4)GlcNAc(b1-4)GlcNAc
Summary of the method: as §1

[15] = target: Neu5Ac(a2-6)Gal(b1-4)GlcNAc(b1-2)Man(a1-6)Man(b1-4)GlcNAc(b1-4)GlcNAc
Summary of the method: as §1

[16] = target: Neu5Ac(a2-6)Gal(b1-4)GlcNAc(b1-2)[Neu5Ac(a2-6)Gal(b1-4)GlcNAc(b1-4)]Man(a1-3)[GlcNAc(b1-4)][Neu5Ac(a2-6)Gal(b1-4)GlcNAc(b1-2)[Neu5Ac(a2-6)Gal(b1-4)GlcNAc(b1-6)]Man(a1-6)]Man(b1-4)GlcNAc(b1-4)GlcNAc
Summary of the method: as §1

[17] = target: Neu5Ac(a2-6)Gal(b1-4)GlcNAc(b1-2)[Neu5Ac(a2-6)Gal(b1-4)GlcNAc(b1-4)]Man(a1-3)[GlcNAc(b1-4)][Neu5Ac(a2-6)Gal(b1-4)GlcNAc(b1-4)Man(a1-6)]Man(b1-4)GlcNAc(b1-4)GlcNAc
Summary of the method: as §1

[18] = target: Neu5Ac(a2-6)GlcNAc(b1-4)GlcNAc(b1-4)GlcNAc
Summary of the method: as §1

[19] = target: Neu5Ac(a2-8)Neu5Ac(a2-3)[GalNAc(b1-4)]Gal(b1-4)Glc
Summary of the method: as §1

[20] = target: Neu5Ac9Ac(a2-3)Gal(b1-3)GlcNAc
Summary of the method: as §1

[21] = target: Neu5Gc(a2-3)Gal(b1-3)GlcNAc
Summary of the method: as §1

B1: MXA PilAct-eGFP (Myxococcus xanthus), Q59589 (protein)
chain: MRVSRFNPRNRGFTLIELMIVVAIIGILAAIAIPNFIKFQARSKQSEAKTNLKALYTAQKSFFSEKDRYSDFANEIGFAPERGNRYGYRVSAAAGDCEVRNAADLPVPAAGVPCISNDSFRFGANSAIDDPTPVVARFVPQGAAGWNTTLGVQPTIADCPNCNFFAGARGNADNEATFDDWVIAGFEGSGQVGPCSEAGNVASGTPYNTRNDVACDGAAQ
GalNAc(a1-3)GalNAc
  glycan array binding signal (z-score): -1.12
GalNAc6S(b1-4)GlcNAc
  glycan array binding signal (z-score): 0.26
Glc(b1-6)Glc
  glycan array binding signal (z-score): 1.37
[1]
  glycan array binding signal (z-score): -0.245
[2]
  glycan array binding signal (z-score): 0.596
[3]
  glycan array binding signal (z-score): 1.45
[4]
  glycan array binding signal (z-score): 0.002
[5]
  glycan array binding signal (z-score): 3.99
[6]
  glycan array binding signal (z-score): 3.85
[7]
  glycan array binding signal (z-score): -0.168
Kdn(a2-3)Gal(b1-3)GlcNAc
  glycan array binding signal (z-score): 0.462
Kdn(a2-3)Gal(b1-4)GlcNAc
  glycan array binding signal (z-score): -0.846
[8]
  glycan array binding signal (z-score): -0.784
[9]
  glycan array binding signal (z-score): -0.507
[10]
  glycan array binding signal (z-score): -0.236
[11]
  glycan array binding signal (z-score): -0.025
[12]
  glycan array binding signal (z-score): -0.9
[13]
  glycan array binding signal (z-score): -1.03
[14]
  glycan array binding signal (z-score): 3.09
[15]
  glycan array binding signal (z-score): 2.91
[16]
  glycan array binding signal (z-score): -0.369
[17]
  glycan array binding signal (z-score): -0.544
[18]
  glycan array binding signal (z-score): -0.645
[19]
  glycan array binding signal (z-score): 3.6
[20]
  glycan array binding signal (z-score): 4.29
[21]
  glycan array binding signal (z-score): 0.057
